The campaign covered roughly 5,500 compounds. About 2,000 (36%) were called active. Another 18% or so got no clear call; they are omitted. Rule as the data show it: active = normalized growth mostly below about 0.91 (no sharp cut-off); inconclusive = no clear call, values can overlap the other calls; inactive = mostly above about 0.92. This is one part of the list.
Experiment: chemical genetic growth profiling, strain panel (AID 1159580);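 also: tested at 20 µM; growth read once vehicle control cultures reached saturation at 30 °C; 1 = growth at the plate median or of vehicle wells; lower values mean less growth of the strain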
Conditions: growth OD

Compound: COc1ccc(-c2cc(=O)c3c(O)cc(O)cc3o2)cc1
- normalized growth (S. cerevisiae deletion strains, locus YJR075W, strain HOC1, hits give low values): 0.976 (inactive)
- normalized growth (S. cerevisiae deletion strains, locus YKL009W, strain mrt4, hits give low values): 0.94 (inactive)
- normalized growth (S. cerevisiae deletion strains, locus YKL068W, hits give low values): 0.979 (inactive)
- normalized growth (S. cerevisiae deletion strains, locus YKL085W, strain MDH1 (second series), hits give low values): 0.98 (inactive)
- normalized growth (S. cerevisiae deletion strains, locus YKL085W, strain MDH1, hits give low values): 0.98 (inactive)
- normalized growth (S. cerevisiae deletion strains, locus YKL160W, strain elf1, hits give low values): 0.928 (inactive)
- normalized growth (S. cerevisiae deletion strains, locus YKL190W, strain CNB1, hits give low values): 0.985 (inactive)
- normalized growth (S. cerevisiae deletion strains, locus YKR001C, strain vps1, hits give low values): 0.991 (inactive)
- normalized growth (S. cerevisiae deletion strains, locus YKR026C, strain gcn3, hits give low values): 0.994 (inactive)
- normalized growth (S. cerevisiae deletion strains, locus YKR091W, strain srl3, hits give low values): 0.997 (inactive)
- normalized growth (S. cerevisiae deletion strains, locus YLL001W, strain dnm1, hits give low values): 0.954 (inactive)
- normalized growth (S. cerevisiae deletion strains, locus YLL026W, hits give low values): 0.997 (inactive)
- normalized growth (S. cerevisiae deletion strains, locus YLL041C, strain sdh2, hits give low values): 0.996 (inactive)
- normalized growth (S. cerevisiae deletion strains, locus YLR027C, strain aat2, hits give low values): 0.97 (inactive)
- normalized growth (S. cerevisiae deletion strains, locus YLR039C, strain RIC1, hits give low values): 0.975 (inactive)
- normalized growth (S. cerevisiae deletion strains, locus YLR058C, strain SHM2, hits give low values): 0.998 (inactive)
- normalized growth (S. cerevisiae deletion strains, locus YLR102C, strain apc9, hits give low values): 0.984 (inactive)
- normalized growth (S. cerevisiae deletion strains, locus YLR113W, strain HOG1, hits give low values): 0.694 (active)
- normalized growth (S. cerevisiae deletion strains, locus YLR221C, strain rsa3, hits give low values): 0.986 (inactive)
- normalized growth (S. cerevisiae deletion strains, locus YLR258W, strain gsy2, hits give low values): 0.97 (inactive)
- normalized growth (S. cerevisiae deletion strains, locus YLR262C, strain YPT6 (second series), hits give low values): 0.908 (inactive)
- normalized growth (S. cerevisiae deletion strains, locus YLR262C, strain YPT6, hits give low values): 0.92 (inactive)
- normalized growth (S. cerevisiae deletion strains, locus YLR268W, strain sec22, hits give low values): 0.985 (inactive)
- normalized growth (S. cerevisiae deletion strains, locus YLR320W, strain mms22, hits give low values): 0.97 (inactive)
- normalized growth (S. cerevisiae deletion strains, locus YLR330W, strain CHS5, hits give low values): 0.989 (inactive)
- normalized growth (S. cerevisiae deletion strains, locus YLR342W, strain FKS1 (second series), hits give low values): 1.11 (inactive)
- normalized growth (S. cerevisiae deletion strains, locus YLR342W, strain FKS1, hits give low values): 1.01 (inactive)
- normalized growth (S. cerevisiae deletion strains, locus YLR357W, strain rsc2, hits give low values): 1.01 (inactive)
- normalized growth (S. cerevisiae deletion strains, locus YLR370C, strain arc18, hits give low values): 0.98 (inactive)
- normalized growth (S. cerevisiae deletion strains, locus YLR371W, strain rom2, hits give low values): 0.99 (inactive)
- normalized growth (S. cerevisiae deletion strains, locus YLR384C, strain iki3, hits give low values): 1.02 (inactive)
- normalized growth (S. cerevisiae deletion strains, locus YLR418C, strain cdc73, hits give low values): 0.957 (inactive)
- normalized growth (S. cerevisiae deletion strains, locus YML016C, strain PPZ1, hits give low values): 1.02 (inactive)
- normalized growth (S. cerevisiae deletion strains, locus YML032C, strain rad52, hits give low values): 1 (inactive)
- normalized growth (S. cerevisiae deletion strains, locus YML120C, strain ndi1, hits give low values): 0.952 (inactive)
- normalized growth (S. cerevisiae deletion strains, locus YML124C, strain tub3, hits give low values): 0.99 (inactive)
- normalized growth (S. cerevisiae deletion strains, locus YMR058W, strain fet3, hits give low values): 0.983 (inactive)
- normalized growth (S. cerevisiae deletion strains, locus YMR078C, strain ctf18, hits give low values): 0.981 (inactive)
- normalized growth (S. cerevisiae deletion strains, locus YMR125W, strain sto1, hits give low values): 0.979 (inactive)
- normalized growth (S. cerevisiae deletion strains, locus YMR129W, hits give low values): 0.991 (inactive)
- normalized growth (S. cerevisiae deletion strains, locus YMR205C, strain PFK2, hits give low values): 0.968 (inactive)
- normalized growth (S. cerevisiae deletion strains, locus YMR223W, strain ubp8, hits give low values): 0.982 (inactive)
- normalized growth (S. cerevisiae deletion strains, locus YMR231W, strain pep5, hits give low values): 1.01 (inactive)
- normalized growth (S. cerevisiae deletion strains, locus YMR263W, strain SAP30, hits give low values): 0.975 (inactive)
- normalized growth (S. cerevisiae deletion strains, locus YMR307W, strain GAS1, hits give low values): 1.21 (inactive)
- normalized growth (S. cerevisiae deletion strains, locus YNL067W, strain RPL9B, hits give low values): 0.946 (inactive)
- normalized growth (S. cerevisiae deletion strains, locus YNL071W, strain lat1, hits give low values): 0.952 (inactive)
- normalized growth (S. cerevisiae deletion strains, locus YNL183C, strain NPR1, hits give low values): 0.784 (active)
- normalized growth (S. cerevisiae deletion strains, locus YNL209W, strain ssb2, hits give low values): 0.967 (inactive)
- normalized growth (S. cerevisiae deletion strains, locus YNL233W, strain BNI4, hits give low values): 0.984 (inactive)
- normalized growth (S. cerevisiae deletion strains, locus YNL248C, strain rpa49, hits give low values): 1.03 (inactive)
- normalized growth (S. cerevisiae deletion strains, locus YNL250W, strain rad50, hits give low values): 0.966 (inactive)
- normalized growth (S. cerevisiae deletion strains, locus YNL271C, strain bni1, hits give low values): 0.98 (inactive)
- normalized growth (S. cerevisiae deletion strains, locus YNL298W, strain CLA4, hits give low values): 0.994 (inactive)
- normalized growth (S. cerevisiae deletion strains, locus YNL307C, strain MCK1, hits give low values): 0.978 (inactive)
- normalized growth (S. cerevisiae deletion strains, locus YNL322C, strain KRE1 (second series), hits give low values): 0.984 (inactive)
- normalized growth (S. cerevisiae deletion strains, locus YNR049C, strain mso1, hits give low values): 0.994 (inactive)
- normalized growth (S. cerevisiae deletion strains, locus YNR052C, strain pop2, hits give low values): 0.973 (inactive)
- normalized growth (S. cerevisiae deletion strains, locus YOL012C, strain htz1): 0.966 (inactive)
- normalized growth (S. cerevisiae deletion strains, locus YOL147C, strain pex11, hits give low values): 0.99 (inactive)
- normalized growth (S. cerevisiae deletion strains, locus YOR001W, strain rrp6, hits give low values): 1 (inactive)
- normalized growth (S. cerevisiae deletion strains, locus YOR061W, strain CKA2, hits give low values): 0.991 (inactive)
- normalized growth (S. cerevisiae deletion strains, locus YOR069W, strain VPS5, hits give low values): 1 (inactive)
- normalized growth (S. cerevisiae deletion strains, locus YOR070C, strain gyp1, hits give low values): 0.968 (inactive)
- normalized growth (S. cerevisiae deletion strains, locus YOR080W, strain dia2, hits give low values): 1 (inactive)
- normalized growth (S. cerevisiae deletion strains, locus YOR083W, strain WHI5, hits give low values): 0.917 (inactive)
- normalized growth (S. cerevisiae deletion strains, locus YOR106W, strain vam3, hits give low values): 0.93 (inactive)
- normalized growth (S. cerevisiae deletion strains, locus YOR136W, strain idh2, hits give low values): 0.984 (inactive)
- normalized growth (S. cerevisiae deletion strains, locus YOR144C, strain elg1, hits give low values): 1 (inactive)
- normalized growth (S. cerevisiae deletion strains, locus YOR184W, strain ser1, hits give low values): 0.978 (inactive)
- normalized growth (S. cerevisiae deletion strains, locus YOR231W, strain MKK1, hits give low values): 0.869 (inactive)
- normalized growth (S. cerevisiae deletion strains, locus YOR265W, strain rbl2, hits give low values): 0.984 (inactive)
- normalized growth (S. cerevisiae deletion strains, locus YOR270C, strain vph1, hits give low values): 0.95 (inactive)
- normalized growth (S. cerevisiae deletion strains, locus YOR290C, strain snf2, hits give low values): 0.868 (inactive)
- normalized growth (S. cerevisiae deletion strains, locus YOR316C, strain cot1, hits give low values): 0.987 (inactive)
- normalized growth (S. cerevisiae deletion strains, locus YPL051W, strain arl3, hits give low values): 0.963 (inactive)
- normalized growth (S. cerevisiae deletion strains, locus YPL055C, strain LGE1, hits give low values): 0.982 (inactive)
- normalized growth (S. cerevisiae deletion strains, locus YPL078C, strain atp4, hits give low values): 0.92 (inactive)
- normalized growth (S. cerevisiae deletion strains, locus YPL106C, strain sse1, hits give low values): 0.946 (inactive)
- normalized growth (S. cerevisiae deletion strains, locus YPL240C, strain hsp82, hits give low values): 0.994 (inactive)
- normalized growth (S. cerevisiae deletion strains, locus YPL241C, strain CIN2, hits give low values): 0.999 (inactive)
- normalized growth (S. cerevisiae deletion strains, locus YPL256C, strain CLN2, hits give low values): 0.756 (active)
- normalized growth (S. cerevisiae deletion strains, locus YPR119W, strain clb2, hits give low values): 0.983 (inactive)
- normalized growth (S. cerevisiae deletion strains, locus YPR141C, strain kar3, hits give low values): 0.985 (inactive)
- normalized growth (S. cerevisiae deletion strains, locus YPR163C, strain tif3, hits give low values): 0.991 (inactive)
- normalized growth (S. cerevisiae deletion strains, locus YPR167C, strain met16, hits give low values): 0.985 (inactive)
- normalized growth (S. cerevisiae deletion strains, strain wtn01, hits give low values): 1 (inactive)
- normalized growth (S. cerevisiae strains, strain wild type, hits give low values): 0.991 (inactive)

— PubChem BioAssay AID1159580 (chemical genetic matrix, 2015)
